High-throughput results as filed in PubChem BioAssay.
YB-1 expr inh: inhibitors of YB-1 gene expression, primary screen, cell-based, fluorescence; U2OS, qRT-PCR YB-1 vs CDIP delta delta Cp, 16 h; active compounds read high; zero = DMSO, each unit about twofold; delta delta Cp (YB-1 minus CDIP) (no concentration beside the values); hit rate 0.37% among 30,000;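 active = delta delta Cp rounded down to an integer at or above 3, about 3 SD of DMSO wells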;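 also: higher means less YB-1 transcript or more CDIP transcript relative to DMSO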
U2OS ROS induce: ROS inducers in U2OS cancer cells, primary screen, cell-based, H2DCF-DA fluorescence; U2OS ROS induction; hit rate 2% among 46,000; ROS induction (% of piperlongumine), % at 10 µM; in the data active = ROS induction above about 79%, passing the limit was not always enough;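 also: 0% = DMSO vehicle median and 100% = reference compound median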
Starred values were filed as active, the others as inactive; ? = inconclusive; nt = no result shown. In the library only some 2.1% were active in any assay of this set; here they are far more common.

SMILES | YB-1 expr inh | U2OS ROS induce
CCCCCCCCC#CC#C/C=C/CCCC(=O)O | 0.44 | 2
CCOC(=O)c1cnn(-c2ccccc2)c1NC(=O)Nc1cccc(Cl)c1 | nt | -8
C=CCN1C(=O)[C@@]2(O[C@@H](CCO)[C@H]([Si](C)(C)c3ccc(OC)cc3)[C@H]2C)c2cc(NC(C)=O)ccc21 | -0.25 | 106*
C=CCNC(=O)[C@@H]1[C@H]2C(=O)O[C@H](c3ccccc3)[C@H](c3ccccc3)N2[C@H](c2ccc(OCCO)cc2)[C@@]12C(=O)Nc1ccc(C#CCC(C(=O)OC)C(=O)OC)cc12 | 0.055 | ?
O=C1CSc2cc(S(=O)(=O)N3CC=C(c4ccccc4)CC3)ccc2N1 | nt | 0
O=c1cc(O)c2sc3nc(-c4cccnc4)c4c(c3c2[nH]1)CCCC4 | -0.39 | 0
C[C@@H]1CN([C@H](C)CO)C(=O)c2cccc(NC(=O)c3ccc(-c4nccs4)cc3)c2O[C@@H]1CN(C)Cc1ccc(-c2ccccc2)cc1 | -0.23 | 32
Cc1cc(C)n2nc(SCC(=O)NCc3ccc(Cl)cc3)nc2n1 | nt | 0
CC1=C(C(=O)Nc2ccccn2)C(c2ccc(C)cc2)C2=C(CC(C)(C)CC2=O)N1 (stereo unspecified) | nt | 23
COc1ccc(S(=O)(=O)Nc2ccc3c(c2)C(=O)N([C@H](C)CO)C[C@H](C)[C@@H](CN(C)Cc2ccc(Oc4ccccc4)cc2)O3)cc1 | 14* | 15
C=CCNC(=O)[C@@H]1[C@H]2C(=O)O[C@H](c3ccccc3)[C@H](c3ccccc3)N2[C@H](c2ccccc2OCCO)[C@@]12C(=O)N(C(=O)OCCOC)c1ccc(C#CC3=CCCCC3)cc12 | -0.58 | 58
C[C@H](CO)N1C[C@H](C)[C@H](CN(C)C(=O)Nc2ccc(F)cc2)Oc2ncc(C#Cc3ccc(F)cc3)cc2C1=O | -0.37 | ?
Cc1ccc(S(=O)(=O)N(C)CC(=O)Nc2cc(Cl)ccc2Oc2ccccc2)cc1 | nt | 90*
CCC(Sc1nnc(N)s1)C(=O)Nc1sc2c(c1C#N)CCCC2 (stereo unspecified) | nt | -4
COC(=O)C(CC#Cc1ccc2c(c1)[C@]1(C(=O)N2)[C@H](C(=O)NC[C@H](O)c2ccccc2)[C@H]2C(=O)O[C@H](c3ccccc3)[C@H](c3ccccc3)N2[C@@H]1c1ccc(OCCO)cc1)C(=O)OC | -0.13 | 23
CCOC(=O)C1=C(c2ccc(OC)cc2)NC(=O)NC1c1ccc(OC)cc1 (stereo unspecified) | nt | -13
Cc1ccc(C(=O)CSc2nc(C)nc3sc(C)c(C)c23)cc1 | nt | 119*
O=C(c1ccc(Br)cc1)c1cc2c(cc1Br)OCCCO2 | -0.48 | 131*
C[C@@H]1CCCCO[C@H](CN(C)C(=O)Nc2ccc3c(c2)OCO3)[C@@H](C)CN([C@H](C)CO)C(=O)c2cc(NC(=O)Nc3ccccc3)ccc2O1 | 0.041 | 26
COCCOC(=O)N1C(=O)[C@@]2(c3cc(C#CC4=CCCCC4)ccc31)[C@H](C(=O)N1CCN(c3ncccn3)CC1)[C@H]1C(=O)O[C@H](c3ccccc3)[C@H](c3ccccc3)N1[C@@H]2c1ccccc1OCCO | -0.5 | 128*
O=C(c1cc(-c2ccc(F)cc2)no1)N1CCN(c2cccc(Cl)c2)CC1 | nt | -20
COc1cc(C(=O)N=C2C(C)=CC(=O)C=C2C)cc(OC)c1OC | 0.17 | 29
COc1ccc([Si](C)(C)[C@H]2[C@H](CCn3cc(CCO)nn3)O[C@@]3(C(=O)N(Cc4cccc(N5CCC5=O)c4)c4ccccc43)[C@@H]2C)cc1 | 0.11 | 109*
CCOc1cc(C)c(S(=O)(=O)NCCN2CCOCC2)cc1C | nt | -10
N#CC1=C(N)N(c2ccc(S(N)(=O)=O)cc2)C2=C(CCC2)C1(C(F)(F)F)C(F)(F)F | nt | 44
SMILES | YB-1 expr inh | U2OS ROS induce
C[C@@H]1CCCCO[C@@H](CN(C)S(=O)(=O)c2ccc(Cl)cc2)[C@@H](C)CN([C@H](C)CO)C(=O)c2cc(NS(=O)(=O)c3ccc(F)cc3)ccc2O1 | 0.36 | 118*
Cc1ccc(NC(=O)c2oc3ccc(S(=O)(=O)N(C)C4CCCCC4)cc3c2C)cc1C | nt | 2
Cc1cc(C(=O)N2CCN(Cc3ccccc3)CC2)n[nH]1 | nt | -14
CCOC(=O)NC(=S)Nc1ccc(F)cc1 | -0.12 | -1
C[C@@H]1CN([C@H](C)CO)C(=O)c2cccc(NC(=O)c3ccncc3)c2O[C@H]1CN(C)C | 0.3 | -2
COc1ccc2c(c1)c(=O)oc1cc(OC(C)C)ccc12 | -0.017 | 114*
O=c1[nH]c(=S)c2c(n1Cc1ccco1)CCC2 | nt | -11
C[C@H]1CN([C@@H](C)CO)C(=O)Cc2cc(NC(=O)Cc3cn(C)c4ccccc34)ccc2O[C@@H]1CN(C)S(=O)(=O)c1ccc(F)cc1 | 0.13 | 89*
